# Experimental data taken from publication PMC7862700, “An all-to-all approach to the identification of sequence-specific readers for epigenetic DNA modifications on cytosine”.
# Key:
# Test in all cases: DAPPL (digital affinity profiling via proximity ligation, sequencing); 10 mM Tris-HCl pH 7.5, 50 mM NaCl, 1 mM DTT, 4% glycerol, room temperature, 30 min; GST-TFs on glutathione beads, 16-mer random dsDNA library, 0.1% formaldehyde crosslink after washing; high values mean tight binding
# Settings in all cases: protein: recombinant; tags: N-terminal GST; dsDNA, one strand shown
# FLI1 = target: T1, FLI1 (Homo sapiens, UniProt Q01543 1-452)
# T1 sequence: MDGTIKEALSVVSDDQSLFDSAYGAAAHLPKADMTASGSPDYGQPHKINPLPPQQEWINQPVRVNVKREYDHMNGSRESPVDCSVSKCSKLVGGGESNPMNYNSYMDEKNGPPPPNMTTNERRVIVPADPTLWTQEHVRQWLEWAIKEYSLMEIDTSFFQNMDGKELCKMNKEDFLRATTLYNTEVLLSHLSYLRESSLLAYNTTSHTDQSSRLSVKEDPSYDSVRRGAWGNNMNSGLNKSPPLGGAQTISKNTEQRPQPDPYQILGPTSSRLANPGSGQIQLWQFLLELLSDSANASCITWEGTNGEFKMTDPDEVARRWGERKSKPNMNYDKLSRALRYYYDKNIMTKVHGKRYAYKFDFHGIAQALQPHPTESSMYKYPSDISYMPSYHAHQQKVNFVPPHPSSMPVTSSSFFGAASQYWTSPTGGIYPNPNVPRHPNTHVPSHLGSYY
# In short: (§1)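 Yeast served to express human transcription factors as GST fusions, which were then captured on glutathione beads and labelled with DNA barcodes. Pooled with a tag-only sample, they were incubated with 200 nmole of a 16-mer random double-stranded DNA library for 30 min at room temperature in Tris/NaCl/DTT/glycerol buffer, washed, crosslinked with 0.1% formaldehyde, ligated by proximity, amplified by PCR and sequenced. Dividing each hexamer's read frequency for a factor by its frequency for the tag-only sample gives the binding signal.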
# ERG = target: T2, ERG (Homo sapiens, UniProt P11308 1-479)
# T2 sequence: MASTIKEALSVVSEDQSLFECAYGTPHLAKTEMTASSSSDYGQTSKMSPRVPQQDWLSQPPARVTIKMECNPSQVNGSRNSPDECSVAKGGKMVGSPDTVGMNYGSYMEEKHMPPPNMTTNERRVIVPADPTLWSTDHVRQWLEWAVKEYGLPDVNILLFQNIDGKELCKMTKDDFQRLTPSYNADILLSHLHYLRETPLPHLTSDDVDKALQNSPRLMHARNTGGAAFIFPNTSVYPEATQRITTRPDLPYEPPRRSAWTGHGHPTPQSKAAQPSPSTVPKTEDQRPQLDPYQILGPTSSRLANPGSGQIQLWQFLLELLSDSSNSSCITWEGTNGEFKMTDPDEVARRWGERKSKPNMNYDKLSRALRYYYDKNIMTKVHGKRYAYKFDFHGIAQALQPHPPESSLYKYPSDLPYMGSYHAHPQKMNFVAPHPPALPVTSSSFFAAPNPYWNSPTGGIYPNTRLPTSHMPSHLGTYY
# In short: as §1
# ELF1 = ELF1 (Homo sapiens, UniProt P32519 1-619)
# In short: as §1
# SPIB = SPIB (Homo sapiens, UniProt Q01892 1-262)
# In short: as §1
# ELK3 = target: T3, ELK3 (Homo sapiens, UniProt P41970 1-407)
# T3 sequence: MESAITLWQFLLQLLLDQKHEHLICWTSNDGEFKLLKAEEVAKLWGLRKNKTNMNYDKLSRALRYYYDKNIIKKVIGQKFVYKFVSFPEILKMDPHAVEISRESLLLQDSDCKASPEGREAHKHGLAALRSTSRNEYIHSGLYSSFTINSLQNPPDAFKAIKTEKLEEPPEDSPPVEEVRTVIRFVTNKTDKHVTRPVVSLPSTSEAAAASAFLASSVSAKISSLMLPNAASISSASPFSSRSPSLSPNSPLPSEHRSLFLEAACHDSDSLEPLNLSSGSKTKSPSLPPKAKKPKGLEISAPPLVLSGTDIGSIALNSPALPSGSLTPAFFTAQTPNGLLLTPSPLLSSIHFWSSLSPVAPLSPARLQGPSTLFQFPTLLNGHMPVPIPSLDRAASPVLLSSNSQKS
# In short: as §1
# ETV1 = ETV1 (Homo sapiens, UniProt P50549 1-477)
# In short: as §1
# ERF = target: T4, ERF (Homo sapiens, UniProt P50548 1-548)
# T4 sequence: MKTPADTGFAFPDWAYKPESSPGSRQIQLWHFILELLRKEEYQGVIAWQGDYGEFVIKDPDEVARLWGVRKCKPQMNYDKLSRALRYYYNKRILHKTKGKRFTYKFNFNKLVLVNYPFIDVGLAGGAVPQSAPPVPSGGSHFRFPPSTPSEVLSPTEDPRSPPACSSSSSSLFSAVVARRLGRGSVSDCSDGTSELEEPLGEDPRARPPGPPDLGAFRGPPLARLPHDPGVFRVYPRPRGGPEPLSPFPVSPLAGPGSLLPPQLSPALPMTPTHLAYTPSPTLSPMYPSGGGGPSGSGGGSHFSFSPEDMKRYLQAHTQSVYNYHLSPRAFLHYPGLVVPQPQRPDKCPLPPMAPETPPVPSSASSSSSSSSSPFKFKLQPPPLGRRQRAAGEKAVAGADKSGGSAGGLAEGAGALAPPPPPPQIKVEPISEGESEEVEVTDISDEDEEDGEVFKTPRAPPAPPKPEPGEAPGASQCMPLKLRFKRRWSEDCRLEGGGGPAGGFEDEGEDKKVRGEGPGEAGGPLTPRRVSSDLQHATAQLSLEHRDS
# In short: as §1
# ETV3L = target: T5, ETV3L (Homo sapiens, UniProt Q6ZN32 1-361)
# T5 sequence: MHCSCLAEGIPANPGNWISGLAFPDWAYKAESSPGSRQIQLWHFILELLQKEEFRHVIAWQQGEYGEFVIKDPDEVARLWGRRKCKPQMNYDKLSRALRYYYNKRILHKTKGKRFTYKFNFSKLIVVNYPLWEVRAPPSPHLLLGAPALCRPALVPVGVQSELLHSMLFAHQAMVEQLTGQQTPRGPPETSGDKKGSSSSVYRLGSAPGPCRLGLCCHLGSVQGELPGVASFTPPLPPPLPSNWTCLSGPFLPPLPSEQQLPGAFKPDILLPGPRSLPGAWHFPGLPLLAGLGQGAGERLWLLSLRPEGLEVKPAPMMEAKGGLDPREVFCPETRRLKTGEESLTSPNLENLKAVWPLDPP
# In short: as §1
# ETV3 = target: T6, ETV3 (Homo sapiens, UniProt P41162-2 1-143)
# T6 sequence: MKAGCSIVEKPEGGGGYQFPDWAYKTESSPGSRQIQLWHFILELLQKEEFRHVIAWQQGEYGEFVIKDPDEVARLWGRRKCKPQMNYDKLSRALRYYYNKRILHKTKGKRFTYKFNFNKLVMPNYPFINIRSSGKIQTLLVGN
# In short: as §1
# GABPA = target: T7, GABPA (Homo sapiens, UniProt Q06546 1-454)
# T7 sequence: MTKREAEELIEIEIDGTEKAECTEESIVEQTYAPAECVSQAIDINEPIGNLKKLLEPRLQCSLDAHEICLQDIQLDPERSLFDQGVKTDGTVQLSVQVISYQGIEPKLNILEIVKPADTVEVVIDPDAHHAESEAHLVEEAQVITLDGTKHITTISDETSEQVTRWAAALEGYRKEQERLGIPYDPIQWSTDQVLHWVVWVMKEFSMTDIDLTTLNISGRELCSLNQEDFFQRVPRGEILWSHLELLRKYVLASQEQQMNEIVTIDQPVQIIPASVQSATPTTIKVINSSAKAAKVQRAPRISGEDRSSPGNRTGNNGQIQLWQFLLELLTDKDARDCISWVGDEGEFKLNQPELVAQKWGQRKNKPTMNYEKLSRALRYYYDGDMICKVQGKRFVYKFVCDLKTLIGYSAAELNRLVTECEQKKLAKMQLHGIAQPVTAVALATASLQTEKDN
# In short: as §1
# EHF = target: T8, EHF (Homo sapiens, UniProt Q9NZC4 1-300)
# T8 sequence: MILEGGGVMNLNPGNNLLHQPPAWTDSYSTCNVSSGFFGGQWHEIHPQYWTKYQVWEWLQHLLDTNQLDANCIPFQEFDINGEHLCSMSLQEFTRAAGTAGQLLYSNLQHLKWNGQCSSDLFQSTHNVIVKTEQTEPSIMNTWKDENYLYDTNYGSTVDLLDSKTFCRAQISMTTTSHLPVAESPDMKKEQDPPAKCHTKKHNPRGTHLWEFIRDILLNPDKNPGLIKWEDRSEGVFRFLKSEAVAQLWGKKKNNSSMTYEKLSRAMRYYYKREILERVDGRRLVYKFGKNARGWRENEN
# In short: as §1
# ETV2 = target: T9, ETV2 (Homo sapiens, UniProt O00321 1-342)
# T9 sequence: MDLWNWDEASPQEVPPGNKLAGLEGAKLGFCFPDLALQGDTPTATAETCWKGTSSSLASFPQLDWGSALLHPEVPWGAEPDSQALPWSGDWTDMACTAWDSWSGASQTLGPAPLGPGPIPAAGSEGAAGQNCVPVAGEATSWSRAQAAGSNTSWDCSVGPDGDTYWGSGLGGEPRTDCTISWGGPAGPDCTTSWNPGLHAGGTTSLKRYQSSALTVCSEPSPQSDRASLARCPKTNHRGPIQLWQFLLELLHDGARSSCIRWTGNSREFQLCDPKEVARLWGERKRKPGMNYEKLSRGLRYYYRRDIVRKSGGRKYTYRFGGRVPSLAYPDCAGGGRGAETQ
# In short: as §1
# ELF3 = target: T10, ELF3 (Homo sapiens, UniProt P78545 1-371)
# T10 sequence: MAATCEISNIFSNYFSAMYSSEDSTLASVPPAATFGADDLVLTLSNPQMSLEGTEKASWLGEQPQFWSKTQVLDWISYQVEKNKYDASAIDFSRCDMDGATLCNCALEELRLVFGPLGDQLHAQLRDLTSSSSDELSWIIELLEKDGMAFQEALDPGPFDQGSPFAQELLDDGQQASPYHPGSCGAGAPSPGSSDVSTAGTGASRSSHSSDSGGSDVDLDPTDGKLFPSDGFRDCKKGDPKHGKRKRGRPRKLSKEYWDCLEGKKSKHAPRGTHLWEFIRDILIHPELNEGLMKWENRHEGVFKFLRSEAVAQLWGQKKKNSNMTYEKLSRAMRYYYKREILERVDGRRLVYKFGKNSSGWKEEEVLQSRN
# In short: as §1
# ETV7 = target: T11, ETV7 (Homo sapiens, UniProt Q9Y603 1-341)
# T11 sequence: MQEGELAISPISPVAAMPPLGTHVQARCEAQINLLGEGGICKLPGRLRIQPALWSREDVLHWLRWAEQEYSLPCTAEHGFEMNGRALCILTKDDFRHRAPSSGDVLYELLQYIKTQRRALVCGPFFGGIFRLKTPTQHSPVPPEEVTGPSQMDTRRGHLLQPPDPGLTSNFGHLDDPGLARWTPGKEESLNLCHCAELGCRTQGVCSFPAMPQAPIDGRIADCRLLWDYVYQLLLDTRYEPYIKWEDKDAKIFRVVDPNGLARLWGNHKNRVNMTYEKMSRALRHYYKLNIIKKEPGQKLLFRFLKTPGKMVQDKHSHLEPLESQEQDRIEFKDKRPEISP
# In short: as §1
# ETV6 = ETV6 (Homo sapiens, UniProt P41212 1-452)
# In short: as §1
# ELF1, sequence (P32519 whole entry): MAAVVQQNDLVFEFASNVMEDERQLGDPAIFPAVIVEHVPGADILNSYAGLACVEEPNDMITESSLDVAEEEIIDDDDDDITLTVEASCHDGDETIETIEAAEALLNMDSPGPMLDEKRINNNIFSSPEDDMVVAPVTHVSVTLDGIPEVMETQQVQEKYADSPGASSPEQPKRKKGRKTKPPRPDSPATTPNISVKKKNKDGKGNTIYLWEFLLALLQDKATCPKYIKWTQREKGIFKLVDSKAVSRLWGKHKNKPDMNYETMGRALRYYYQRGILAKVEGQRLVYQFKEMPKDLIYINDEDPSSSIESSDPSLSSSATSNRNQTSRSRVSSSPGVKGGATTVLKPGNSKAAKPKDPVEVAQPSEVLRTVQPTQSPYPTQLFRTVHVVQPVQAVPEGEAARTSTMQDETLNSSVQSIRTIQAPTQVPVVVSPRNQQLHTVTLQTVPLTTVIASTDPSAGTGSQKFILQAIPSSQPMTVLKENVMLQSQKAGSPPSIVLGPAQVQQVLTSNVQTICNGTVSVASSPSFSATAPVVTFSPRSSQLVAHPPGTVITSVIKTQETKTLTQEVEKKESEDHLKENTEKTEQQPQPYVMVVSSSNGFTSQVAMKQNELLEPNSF
# ETV6, sequence (P41212 whole entry): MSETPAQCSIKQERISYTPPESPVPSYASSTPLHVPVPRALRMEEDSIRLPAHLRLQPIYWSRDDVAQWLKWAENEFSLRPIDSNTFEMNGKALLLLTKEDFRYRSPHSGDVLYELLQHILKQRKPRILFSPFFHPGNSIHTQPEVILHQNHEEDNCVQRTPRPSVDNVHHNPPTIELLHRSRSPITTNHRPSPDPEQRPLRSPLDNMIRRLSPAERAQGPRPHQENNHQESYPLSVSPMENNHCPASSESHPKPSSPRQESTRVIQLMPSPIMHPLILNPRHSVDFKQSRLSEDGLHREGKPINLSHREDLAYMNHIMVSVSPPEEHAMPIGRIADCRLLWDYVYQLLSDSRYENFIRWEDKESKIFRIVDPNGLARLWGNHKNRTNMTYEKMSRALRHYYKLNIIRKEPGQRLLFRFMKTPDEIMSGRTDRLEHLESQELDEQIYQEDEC
# SPIB, sequence (Q01892 whole entry): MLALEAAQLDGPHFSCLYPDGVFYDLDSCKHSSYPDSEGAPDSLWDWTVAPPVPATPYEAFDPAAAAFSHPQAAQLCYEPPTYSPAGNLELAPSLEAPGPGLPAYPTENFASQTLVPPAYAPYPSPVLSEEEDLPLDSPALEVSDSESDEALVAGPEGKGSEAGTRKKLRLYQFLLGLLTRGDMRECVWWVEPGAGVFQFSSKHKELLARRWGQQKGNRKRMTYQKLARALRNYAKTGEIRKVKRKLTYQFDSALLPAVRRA
# ETV1, sequence (P50549 whole entry): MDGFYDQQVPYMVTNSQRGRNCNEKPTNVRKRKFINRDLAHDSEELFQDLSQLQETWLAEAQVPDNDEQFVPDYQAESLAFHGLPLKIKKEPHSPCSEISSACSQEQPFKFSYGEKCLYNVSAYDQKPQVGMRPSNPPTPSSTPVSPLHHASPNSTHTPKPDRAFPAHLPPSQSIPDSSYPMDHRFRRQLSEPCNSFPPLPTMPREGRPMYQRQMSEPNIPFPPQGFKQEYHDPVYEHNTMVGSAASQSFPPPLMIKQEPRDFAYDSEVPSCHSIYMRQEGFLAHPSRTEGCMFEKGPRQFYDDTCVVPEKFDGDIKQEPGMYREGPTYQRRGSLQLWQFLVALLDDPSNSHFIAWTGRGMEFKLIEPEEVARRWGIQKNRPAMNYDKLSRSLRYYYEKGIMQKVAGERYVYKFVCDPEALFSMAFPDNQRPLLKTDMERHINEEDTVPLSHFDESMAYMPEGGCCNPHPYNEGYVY
Sequence,binding signal (FLI1),binding signal (ERG),binding signal (ELF1),binding signal (SPIB),binding signal (ELK3),binding signal (ETV1),binding signal (ERF),binding signal (ETV3L),binding signal (ETV3),binding signal (GABPA),binding signal (EHF),binding signal (ETV2),binding signal (ELF3),binding signal (ETV7),binding signal (ETV6)
CTCGGG,"1.06 fold enrichment (6-mer frequency, TF over GST control)","1.03 fold enrichment (6-mer frequency, TF over GST control)","1.09 fold enrichment (6-mer frequency, TF over GST control)","1.03 fold enrichment (6-mer frequency, TF over GST control)","1.05 fold enrichment (6-mer frequency, TF over GST control)","1.03 fold enrichment (6-mer frequency, TF over GST control)","1.02 fold enrichment (6-mer frequency, TF over GST control)","1.09 fold enrichment (6-mer frequency, TF over GST control)","1 fold enrichment (6-mer frequency, TF over GST control)",–,–,–,–,–,–
TTGGAA,"1.01 fold enrichment (6-mer frequency, TF over GST control)",–,–,–,–,–,–,–,–,"1.03 fold enrichment (6-mer frequency, TF over GST control)","1.04 fold enrichment (6-mer frequency, TF over GST control)","1.02 fold enrichment (6-mer frequency, TF over GST control)","1.06 fold enrichment (6-mer frequency, TF over GST control)","1 fold enrichment (6-mer frequency, TF over GST control)","1.03 fold enrichment (6-mer frequency, TF over GST control)"
